Results taken from PubChem BioAssay (EPA / NIEHS).
Results filed as inconclusive are left out. Active and inactive are the calls of the source. The calls were made as follows, unless noted: active = hit-call score of the fitted dose curve at least 0.9, where 1 is the maximum; inconclusive = response in the unintended direction; inactive = score below 0.9.

Tests used:
[1] = read-out: Cytochrome P450 2C9 (Homo sapiens) (UniProt P11712); assay: CLD_CYP2C9_24hr: CellzDirect (CLD) Gene Expression Assay for xenobiotic metabolism (CYP2C9) at 24 hours (AID 2283688)
Procedure, shortened: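 Primary human hepatocytes from two donor preparations, dosed daily for two days at multiple concentrations; vehicle 0.2% DMSO. CYP2C9 mRNA induction at 24 h measured by qNPA chemiluminescence relative to DMSO; cytotoxicity annotated from morphology.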

[2] = read-out: Cytochrome P450 3A4 (Homo sapiens) (UniProt P08684); assay: CLD_CYP3A4_24hr: CellzDirect (CLD) Gene Expression Assay for xenobiotic metabolism (CYP3A4) at 24 hours (AID 2283689)
Procedure, shortened: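 Primary human hepatocytes from two donors dosed daily with fresh compound for two days, 0.2% DMSO vehicle. CYP3A4 mRNA at 24 hr by qNPA chemiluminescence; gain-of-signal fit versus DMSO, cytotoxicity flagged by morphology.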

[3] = read-out: alkyl and aryl transferase (GSTA2), GSTA2 (gene 2939); assay: CLD_GSTA2_24hr: CellzDirect (CLD) Gene Expression Assay for alkyl and aryl transferase (GSTA2) at 24 hours (AID 2283693)
Procedure, shortened: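 Primary human hepatocytes (two donor preparations) dosed daily for two days with chemicals at multiple concentrations (vehicle 0.2% DMSO); GSTA2 mRNA at 24 h measured by qNPA chemiluminescence, gain-of-signal versus DMSO.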

[4] = read-out: ABC Transporter (ABCB1), ABCB1 (gene 5243); assay: CLD_ABCB1_48hr: CellzDirect (CLD) Gene Expression Assay for ABC Transporter (ABCB1) at 48 hours (AID 2283695);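 as to AC50: potency for induction meaning increase of mRNA over DMSO vehicle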
Procedure, shortened: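 Primary human hepatocytes from two donor preparations dosed daily on two consecutive days with 0.2% DMSO vehicle. Harvest at 48 h. ABCB1 mRNA quantified by qNPA with chemiluminescence and fitted for gain of signal versus DMSO.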

[5] = read-out: glucuronosyltransferase (UGT1A1), UGT1A1 (gene 54658); assay: CLD_UGT1A1_24hr: CellzDirect (CLD) Gene Expression Assay for glucuronosyltransferase (UGT1A1) at 24 hours (AID 2283696)
Procedure, shortened: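 Primary human hepatocytes from two donor preparations were dosed (0.2% DMSO vehicle) and harvested at 24 h; UGT1A1 mRNA induction was quantified by chemiluminescent qNPA, fitted as gain relative to DMSO.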

[6] = read-out: Cytochrome P450 2B6 (Homo sapiens) (UniProt P20813); assay: CLD_CYP2B6_48hr: CellzDirect (CLD) Gene Expression Assay for xenobiotic metabolism (CYP2B6) at 48 hours (AID 2283699);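 also: actives raise transcript level above DMSO so potency reflects induction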
Procedure, shortened: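 Primary human hepatocytes dosed daily for two days over multiple concentrations, 0.2% DMSO vehicle; CYP2B6 mRNA quantified at 48 h by qNPA chemiluminescence. Induction fitted as gain of signal versus DMSO; cytotoxicity annotated by morphology.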

[7] = read-out: Glyceraldehyde-3-phosphate dehydrogenase (Homo sapiens) (UniProt P04406); assay: CLD_GAPDH_48hr: CellzDirect (CLD) Gene Expression Assay for Baseline Control (Glyceraldehyde 3-phosphate dehydrogenase) at 48 hours (AID 2283706);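 also: active means higher GAPDH mRNA than DMSO vehicle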
Procedure, shortened: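 Primary human hepatocytes dosed daily for two days with fresh chemical at multiple concentrations, 0.2% DMSO vehicle; GAPDH mRNA measured at 48 h by quantitative nuclease protection assay with chemiluminescence, fitted upward relative to DMSO as background control.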

[8] = read-out: HMG-CoA synthase (HMGCS2), HMGCS2 (gene 3158); assay: CLD_HMGCS2_48hr: CellzDirect (CLD) Gene Expression Assay for HMG-CoA synthase (HMGCS2) at 48 hours (AID 2283711)
Procedure, shortened: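 Primary human hepatocytes from two donors dosed daily for two days, 0.2% DMSO vehicle. HMGCS2 mRNA measured 48 h after dosing by quantitative nuclease protection assay with chemiluminescent read-out; induction fitted relative to DMSO, cytotoxicity flagged by microscopy.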

[9] = STM_H9_CystineISnorm_perc: Stemina devTOX quickPredict H9 human embryonic stem cell (hESC)-based Assay for Cystine (CYSS) Metabolite Biomarker, Normalized (AID 2283713; active = hit-call score of the fitted dose curve at least 0.9, where 1 is the maximum; inactive = score below 0.9)
Procedure, shortened: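 H9 hESC, pluripotent; compound 72h, re-dosed q24h with medium change. Last-24h medium → 40% acetonitrile deproteinization → UPLC-HRMS. CYSS area / C13-CYSS standard, then % of 0.1% DMSO median.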

[10] = STM_H9_OrnCyssISnorm_ratio: Stemina devTOX quickPredict H9 human embryonic stem cell (hESC)-based Assay for Ornithine (ORN):Cystine (CYSS) Ratio (AID 2283714)
Procedure, shortened: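 Undifferentiated H9 hESCs were exposed to compound for 72h with media and chemical replaced every 24h. Final 24-h conditioned media were deproteinized and analysed by UPLC-HRMS. ORN and CYSS peak areas were normalized to C13 internal standards and the ratio taken versus 0.1% DMSO.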

[11] = CEETOX_H295R_MTT_cell_viability: Viability Assessment in the CeeTox HT-H295R MTT Assay (AID 2283718; active = hit-call score of the fitted dose curve at least 0.9, where 1 is the maximum; inactive = score below 0.9;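 as to AC50: curve fitted both ways so AC50 may mark viability loss or gain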)
Procedure, shortened: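 H295R cells prestimulated 48 h with 10 uM forskolin, then exposed 48 h to test chemical (0.1% DMSO final). Viability by MTT (0.5 mg/ml, 4 h, 37 C), absorbance 570/650 nm; percent change versus DMSO, bidirectional fit.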

[12] = read-out: xenobiotic metabolism (CYP1A2), CYP1A2 (gene 1544); assay: CLD_CYP1A2_24hr: CellzDirect (CLD) Gene Expression Assay for xenobiotic metabolism (CYP1A2) at 24 hours (AID 2283683)
Procedure, shortened: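 Primary human hepatocytes from two donor preparations dosed daily with multiple concentrations of chemical, 0.2% DMSO vehicle. CYP1A2 mRNA at 24 h quantified by qNPA chemiluminescence; gain of signal analyzed relative to DMSO. Cytotoxicity flagged by phase-contrast morphology.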

[13] = read-out: ABC Transporter (ABCB11), ABCB11 (gene 8647); assay: CLD_ABCB11_48hr: CellzDirect (CLD) Gene Expression Assay for ABC Transporter (ABCB11) at 48 hours (AID 2283697)
Procedure, shortened: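 Primary human hepatocytes from two donor preparations dosed daily for two days at multiple concentrations; 0.2% DMSO vehicle. ABCB11 mRNA at 48 h by quantitative nuclease protection assay, chemiluminescence; fitted for induction versus DMSO.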

[14] = read-out: xenobiotic metabolism (CYP1A2), CYP1A2 (gene 1544); assay: CLD_CYP1A2_48hr: CellzDirect (CLD) Gene Expression Assay for xenobiotic metabolism (CYP1A2) at 48 hours (AID 2283703)
Procedure, shortened: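 Primary human hepatocytes from two donor preparations were dosed daily for two days at multiple concentrations in 0.2% DMSO vehicle. CYP1A2 mRNA was measured at 48 hours by chemiluminescent quantitative nuclease protection assay, with gain of signal fitted versus DMSO and cytotoxicity annotated from morphology.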

[15] = read-out: xenobiotic metabolism (CYP1A1), CYP1A1 (gene 1543); assay: CLD_CYP1A1_48hr: CellzDirect (CLD) Gene Expression Assay for xenobiotic metabolism (CYP1A1) at 48 hours (AID 2283705)
Procedure, shortened: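 Primary human hepatocytes from two donors dosed daily for two days at multiple concentrations, 0.2% DMSO vehicle; CYP1A1 mRNA induction at 48 h by qNPA chemiluminescence. Cytotoxicity noted by phase-contrast morphology.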

[16] = read-out: alkyl and aryl transferase (GSTA2), GSTA2 (gene 2939); assay: CLD_GSTA2_48hr: CellzDirect (CLD) Gene Expression Assay for alkyl and aryl transferase (GSTA2) at 48 hours (AID 2283708);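 also: active means mRNA induction above DMSO vehicle baseline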
Procedure, shortened: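 Primary human hepatocytes dosed daily for two days (0.2% DMSO vehicle), harvested at 48 h. GSTA2 mRNA induction measured by quantitative nuclease protection assay with chemiluminescent imaging, fitted for gain of signal relative to DMSO.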

[17] = read-out: glucuronosyltransferase (UGT1A1), UGT1A1 (gene 54658); assay: CLD_UGT1A1_48hr: CellzDirect (CLD) Gene Expression Assay for glucuronosyltransferase (UGT1A1) at 48 hours (AID 2283709);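 also: actives increase expression relative to DMSO so potency refers to induction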
Procedure, shortened: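 Human primary hepatocytes dosed daily for two days (0.2% DMSO vehicle), harvested at 48 h. UGT1A1 mRNA induction measured by quantitative nuclease protection assay with chemiluminescence; gain of signal versus DMSO; cytotoxicity flagged from morphology.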

[18] = read-out: xenobiotic metabolism (CYP2C9), CYP2C9 (gene 1559); assay: CLD_CYP2C9_48hr: CellzDirect (CLD) Gene Expression Assay for xenobiotic metabolism (CYP1A2) at 48 hours (AID 2283701; active = hit-call score of the fitted dose curve at least 0.9, where 1 is the maximum; inactive = score below 0.9)
Procedure, shortened: (§1)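 Primary human hepatocytes (two donor preparations) dosed daily for two days with test chemicals, 0.2% DMSO vehicle; harvested at 48 h. mRNA induction quantified by qNPA chemiluminescence, fitted for gain of signal against DMSO baseline; cytotoxicity annotated from phase-contrast morphology.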

[19] = read-out: Cytochrome P450 2C9 (Homo sapiens) (UniProt P11712); assay: CLD_CYP2C9_48hr: CellzDirect (CLD) Gene Expression Assay for xenobiotic metabolism (CYP2C9) at 48 hours (AID 2283701)
Procedure, shortened: as §1

Measured: AC50

Glyceraldehyde-3-phosphate dehydrogenase (Homo sapiens), sequence (P04406 whole entry, looked up): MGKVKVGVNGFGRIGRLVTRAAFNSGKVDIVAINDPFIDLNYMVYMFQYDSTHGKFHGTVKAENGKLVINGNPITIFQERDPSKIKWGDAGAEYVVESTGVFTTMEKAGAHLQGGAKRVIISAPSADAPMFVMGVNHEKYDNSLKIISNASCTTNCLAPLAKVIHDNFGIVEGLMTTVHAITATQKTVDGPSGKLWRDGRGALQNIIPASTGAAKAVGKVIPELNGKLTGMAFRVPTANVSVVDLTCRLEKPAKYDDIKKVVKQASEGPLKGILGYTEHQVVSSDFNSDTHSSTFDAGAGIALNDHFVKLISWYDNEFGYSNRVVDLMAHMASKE
Cytochrome P450 3A4 (Homo sapiens), sequence (P08684 whole entry, looked up): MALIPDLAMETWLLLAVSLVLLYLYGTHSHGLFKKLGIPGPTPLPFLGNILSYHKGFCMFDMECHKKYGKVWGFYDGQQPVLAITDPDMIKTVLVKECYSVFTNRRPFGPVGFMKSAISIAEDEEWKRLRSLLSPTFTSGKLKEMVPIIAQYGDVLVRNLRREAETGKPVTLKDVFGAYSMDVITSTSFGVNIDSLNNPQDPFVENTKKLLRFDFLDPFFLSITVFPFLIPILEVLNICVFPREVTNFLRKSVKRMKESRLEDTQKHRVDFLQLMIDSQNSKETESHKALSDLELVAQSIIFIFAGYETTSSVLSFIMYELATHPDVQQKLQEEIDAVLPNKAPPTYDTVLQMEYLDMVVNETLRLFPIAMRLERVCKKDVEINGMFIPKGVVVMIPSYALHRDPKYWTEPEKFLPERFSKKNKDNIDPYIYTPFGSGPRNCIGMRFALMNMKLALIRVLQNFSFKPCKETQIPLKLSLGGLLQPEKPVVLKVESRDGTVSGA

CCCCOC(=O)C(C)Oc1ccc(Oc2ccc(C(F)(F)F)cn2)cc1 (configuration not stated)
inactive: [1] | [2] | [3] | [4] | [6] | [7] | [9] | [10]
active: [5] 20 µM | [8] 0.263 µM

CC(=O)[C@H]1CC[C@H]2[C@@H]3CCC4=CC(=O)CC[C@]4(C)[C@H]3CC[C@]12C
inactive: [11]

C#C[C@]1(O)CC[C@H]2[C@@H]3CCC4=CC(=O)CC[C@@H]4[C@H]3CC[C@@]21CC
inactive: [11]

CCC(C)OC(=O)N1CCCCC1CCO (configuration not stated)
inactive: [12] | [3] | [4] | [5] | [13] | [6] | [14] | [15] | [7] | [16] | [17] | [8]

CN(C)C(=O)Nc1ccc(Cl)c(Cl)c1
inactive: [5] | [17] | [11]
active: [12] 4.42 µM | [6] 3.85 µM | [14] 11.9 µM | [15] 12.4 µM | [9] 70.5 µM | [10] 82.4 µM

COC(=O)CSc1cc(N=c2sc(=O)n3n2CCCC3)c(F)cc1Cl
inactive: [4] | [14] | [15]
active: [2] 1.9 µM | [5] 3.17 µM | [6] 4.48 µM | [18] 9.13 µM | [17] 5.72 µM | [9] 83 µM | [10] 80 µM

CC(C)CCCCCCc1ccc(O)cc1
active: [9] 70 µM | [10] 75.7 µM

N[C@@H](Cc1cc(I)c(Oc2ccc(O)c(I)c2)c(I)c1)C(=O)O
inactive: [9] | [10]

C[C@]12C[C@H](O)[C@H]3[C@@H](CCC4=CC(=O)CC[C@@]43C)[C@@H]1CC[C@@H]2C(=O)CO
inactive: [11]
active: [9] 81.5 µM | [10] 93.8 µM

CCSC(=O)N(CC(C)C)CC(C)C
inactive: [12] | [3] | [4] | [5] | [6] | [14] | [7] | [16] | [17] | [8] | [9] | [10]

CCCCOC(=O)[C@@H](C)Oc1ccc(Oc2ccc(C(F)(F)F)cn2)cc1
active: [12] 20 µM | [9] 42.8 µM | [10] 52.8 µM
inactive: [2] | [5] | [6] | [14] | [15] | [16] | [17] | [8] | [11]

c1ccc2[nH]c(-c3cscn3)nc2c1
inactive: [6] | [17] | [8] | [11]
active: [12] 0.345 µM | [14] 1.36 µM | [15] 0.781 µM

S=C([S-])NCCNC(=S)[S-].[Mn+2]
inactive: [12] | [2] | [7] | [9] | [10] | [11]
active: [4] 1.9 µM | [15] 3.58 µM

CCCOC(=O)c1ccc(C(=O)OCCC)nc1
active: [8] 0.269 µM
inactive: [1] | [3] | [4] | [13] | [6] | [14] | [7] | [17]

COCCO
inactive: [1] | [3] | [4] | [13] | [19] | [14] | [15] | [7] | [16] | [17]

CCOC(=O)COc1cc(-n2ncc(C(F)(F)F)c(C)c2=O)c(F)cc1Cl
active: [2] 20 µM
inactive: [4] | [5] | [6] | [19] | [14] | [15] | [7] | [16] | [17]

CCOC(=O)c1ccc(O)cc1
inactive: [11]

CCCOC(=O)NCCCN(C)C
inactive: [2] | [3] | [4] | [5] | [14] | [15] | [7] | [16] | [17] | [8]

CSC(=O)c1cccc2nnsc12
active: [12] 20 µM | [14] 9.55 µM | [9] 81.4 µM | [10] 78.6 µM
inactive: [2] | [5] | [15] | [16] | [17] | [8] | [11]

CC(C)(c1ccc(O)cc1)c1ccc(O)cc1
inactive: [1] | [2] | [3] | [5] | [6] | [19] | [15] | [7] | [16] | [17] | [9] | [10] | [11]

CCN(Cc1c(F)cccc1Cl)c1c([N+](=O)[O-])cc(C(F)(F)F)cc1[N+](=O)[O-]
active: [12] 0.418 µM | [2] 1.45 µM | [6] 0.273 µM | [14] 0.565 µM | [15] 1.22 µM | [11] 13.3 µM
inactive: [17] | [9] | [10]

C=CCOC(Cn1ccnc1)c1ccc(Cl)cc1Cl (configuration not stated)
active: [4] 36.9 µM | [6] 0.163 µM | [15] 3.84 µM | [16] 36.7 µM
inactive: [3] | [5] | [7] | [17] | [9] | [11]
